# The list is not random: actives were taken first. Their share in the collection is about 2.9%.
# CRFBP-R2 block – antagonists of CRF-BP/CRF-R2 complex, primary screen, cell-based, HEK293, calcium dye fluorescence, uHTS. CRF-induced calcium fluorescence. inhibition, % at 11.8 µM. AID 588475, 2011. 0.59% of 350,000 active;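 active = inhibition of the ligand-induced calcium signal above about 50% at the single tested concentration, limit read from the data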
# MEKK2mut PB1 HTS – MEK5 binding signal on mutant MEKK2 PB1, primary screen, biochemical, multiplex bead flow cytometry, Alexa488-MEK5; Alexa488-MEK5 binding to MEKK2 mutant; percent response, % at 10 µM; 0.35% of 290,000 active; AID 1530, 2009; in the data active = percent response above about 24%, passing the limit was not always enough
# MEKK3 PB1 HTS – modulators of MEKK3-MEK5 PB1 binding, primary screen, biochemical, wildtype MEKK3, multiplex bead flow cytometry, Alexa488-MEK5 | binding response (% of control), % at 10 µM | Mitogen-activated protein kinase kinase kinase 3 (Homo sapiens), Q99759 | 1.4% of 290,000 active | AID 1529, 2009 | bead-based flow cytometry, Alexa488-MEK5 binding to MEKK3; actives lie on both sides; 0 = blocked by unlabeled MEK5, 100 = vehicle;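 active = binding response more than 3 SD above or below the average of its plate-row segment, actives on both sides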;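 also: Alexa488 bead fluorescence after subtracting the streptavidin-only scavenger bead signal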
# ABCB6 inh MLPCN – ABCB6 transporter inhibitors, primary screen, K562-ABCB6 cells, flow cytometry, MLPCN library. K562-ABCB6 porphyrin accumulation, 1 h; hits give low values. fluorescence ratio to DMSO, % at 10 µM. ATP-binding cassette sub-family B member 6 (Homo sapiens), Q9NP58. 0.19% of 360,000 active;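 active = fluorescence ratio to DMSO below 75%, the collection mean minus 3 SD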;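 also: signal is porphyrin accumulated inside mitochondria; 100% equals median channel fluorescence of DMSO control wells; lower ratio means ABCB6 inhibition with less porphyrin fluorescence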
# Target sequence (Q9NP58 whole entry, looked up): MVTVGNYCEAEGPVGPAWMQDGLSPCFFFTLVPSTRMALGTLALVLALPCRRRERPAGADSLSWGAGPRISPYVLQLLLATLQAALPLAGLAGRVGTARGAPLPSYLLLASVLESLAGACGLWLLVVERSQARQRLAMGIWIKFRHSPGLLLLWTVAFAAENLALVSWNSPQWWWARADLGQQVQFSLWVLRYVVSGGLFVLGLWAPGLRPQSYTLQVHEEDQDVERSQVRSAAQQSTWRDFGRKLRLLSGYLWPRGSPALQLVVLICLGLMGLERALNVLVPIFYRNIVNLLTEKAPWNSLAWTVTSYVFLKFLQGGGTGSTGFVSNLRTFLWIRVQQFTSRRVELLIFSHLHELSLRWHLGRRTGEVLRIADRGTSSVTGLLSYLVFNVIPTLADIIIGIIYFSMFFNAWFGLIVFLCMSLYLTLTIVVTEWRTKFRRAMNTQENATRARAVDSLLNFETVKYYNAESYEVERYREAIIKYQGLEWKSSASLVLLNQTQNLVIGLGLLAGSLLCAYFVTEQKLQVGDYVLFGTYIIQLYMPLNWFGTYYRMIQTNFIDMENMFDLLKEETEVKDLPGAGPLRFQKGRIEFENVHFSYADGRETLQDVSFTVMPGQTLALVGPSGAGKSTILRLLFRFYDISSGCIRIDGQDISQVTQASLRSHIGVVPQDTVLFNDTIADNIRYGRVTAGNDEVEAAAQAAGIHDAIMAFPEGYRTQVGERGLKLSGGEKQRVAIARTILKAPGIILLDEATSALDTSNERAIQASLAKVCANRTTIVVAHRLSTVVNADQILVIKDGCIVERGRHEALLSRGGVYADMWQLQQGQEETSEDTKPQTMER
# MEKK2 WT-MEK5 – modulators of MEK5 binding to wildtype MEKK2, primary screen, biochemical, multiplex bead flow cytometry, Alexa488-MEK5. Mitogen-activated protein kinase kinase kinase 2 (Homo sapiens), Q9Y2U5. 1.1% of 290,000 active. Alexa488-MEK5 binding to MEKK2 WT; actives lie on both sides. binding response (% of control), % at 10 µM; in the data active = binding response below about 67% or above about 130%
# CRFBP-R2 agonist – agonists of CRF-BP/CRF-R2 complex, primary screen, cell-based, HEK293, calcium dye fluorescence, uHTS; 0.46% of 350,000 active; activation, % at 13.2 µM; CRF-binding protein / CRF receptor 2 complex (human); AID 588473, 2011; calcium dye fluorescence (FLIPR); percent of saturating CRF peptide response;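 active = activation of at least 50%, plus an integration ratio under a set limit after plate pattern correction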;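 also: plate controls were neutral control wells without compound for no effect and CRF at EC100 for full effect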
# MEKK2wt confirm – modulators of MEK5 binding to wildtype MEKK2, confirmation, biochemical, single concentration, multiplex bead flow cytometry. Alexa488-MEK5 binding to MEKK2 WT; actives lie on both sides. 2.4% of 5,900 active. shares compounds with MEKK3 PB1 HTS. binding response (% of control), % at 10 µM. AID 1892, 2009; in the data active = binding response below about 16% or above about 210%; inactive = in between
# MEKK2mut-MEK5 – mutant MEKK2 PB1-MEK5 binding signal retest – biochemical, single concentration, multiplex bead flow cytometry, confirmation. shares compounds with MEKK3 PB1 HTS. Alexa488-MEK5 binding to MEKK2 mutant. percent response, % at 10 µM. 2% of 5,900 active; in the data active = percent response mostly above about 71%, no sharp cut-off; inactive = mostly below about 38%;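 also: higher means compound restores mutant binding toward wildtype level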
# MEKK3 confirm – MEKK3 wild-type PB1 binding to MEK5, inhibitors, confirmation, biochemical, bead multiplex flow cytometry, single concentration, wildtype. shares compounds with MEKK3 PB1 HTS. Alexa488-MEK5 binding to MEKK3; hits give low values. binding response (% of control), % at 10 µM. 1.8% of 5,900 active. AID 1894, 2009;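 active = binding response below 72% of control, or above a set upper limit, though filed actives all read lower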;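 also: 100% = DMSO only wells and 0% = binding blocked by excess unlabeled MEK5; lower values mean stronger disruption of MEK5 binding to MEKK3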
# Starred values were filed as active, the others as inactive; i = inactive; . = not tested or not shown; [ ] = dose if it differs, or a comment.
SMILES,CRFBP-R2 block,MEKK2mut PB1 HTS,MEKK3 PB1 HTS,ABCB6 inh MLPCN,MEKK2 WT-MEK5,CRFBP-R2 agonist,MEKK2wt confirm,MEKK2mut-MEK5,MEKK3 confirm
COc1ccc(/C=C2\C(=O)NC(=O)c3ccccc32)cc1OC,-37,.,.,100,.,10,.,.,.
COc1ccc(OC)c(N2C(=NC(=O)C3CCCCC3)SC3CS(=O)(=O)CC32)c1 (stereo not given),-6,-2,96,100,91,0,.,.,.
CCCNC(=O)Cn1c(=O)/c(=C\c2ccc(-c3ccc([N+](=O)[O-])cc3)o2)s/c1=C\C(=O)C(C)(C)C,-443,132*,90,i,.,356*,79,-25,93
CCOc1ccccc1C1CC(c2cccs2)=NN1S(C)(=O)=O (stereo not given),4,-5,2.0*[inhibitor],679,76,-1,89,-7,89
CCOC(=O)N/N=C(\C)c1ccc(C)c([N+](=O)[O-])c1,-11,1,132*,97,108,-2,97,-1,99
O=C(Nc1ccccc1)C1=C(c2ccccc2)S(=O)(=O)CCS1(=O)=O,-43,-19,6.0*[inhibitor],97,8.0*[inhibitor],45,103,-4,101
COc1ccccc1CN(C)C(=O)c1cccc(S(=O)(=O)N2CCc3ccccc3C2)c1,12,.,.,93,.,1,.,.,.
COc1ccc(NS(=O)(=O)c2cccc(C(=O)NN=Cc3cc(Br)c(O)c(Br)c3)c2)cc1,0,.,.,94,.,1,.,.,.
O=C(CCOc1ccccc1)Nc1ccccc1,25,10,108,97,104,-1,.,.,.
CCCCC1(C)Cc2ccccc2C(=S)N1 (stereo not given),-4,-16,2.0*[inhibitor],94,2.0*[inhibitor],1,108,2,103
Cc1c(CCOC(=O)C23CC4CC(CC(C)(C4)C2)C3)sc[n+]1CC(=O)c1ccccc1,-33,-1,112,94,133,-1,.,.,.
Cc1ccc(/C=N/NC(=O)CCCOc2ccc(Cl)cc2Cl)cc1,-65,-1,137*,96,101,0,98,-6,98
COc1ccc(NC(=O)C2CCN(S(=O)(=O)c3cccc4nonc34)CC2)cc1OC,-3,2,99,101,101,0,.,.,.
O=C(NCc1cccs1)Nc1cccs1,-12,-7,92,104,95,-2,.,.,.
CCc1nnc(NC(=O)c2ccc(OC)c(S(=O)(=O)N3CCCC3)c2)s1,9,.,.,99,.,-1,.,.,.
COc1ccc(-c2cc(C3CCN(Cc4ccc([N+](=O)[O-])cc4)CC3)[nH]n2)cc1,-13,-1,97,99,110,-1,.,.,.
CCOc1ccc(N(CC(=O)N/N=C/c2ccccn2)S(=O)(=O)c2ccc(Cl)cc2)cc1,-12,6,103,91,105,0,.,.,.

# High-throughput results (PubChem BioAssay)
